Source: PubChem (several laboratories)
CYP2C9 inh: blockers of cytochrome P450 2C9 activity – biochemical, luminescence, ADME assay, primary screen; inhibition, % at 5 µM; P11712; actives 20% (n = 96,000); CYP2C9 Supersomes, luciferin-H conversion;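 active = blocking of liver enzyme CYP2C9 beyond about 50% at 5 µM, limit read from the data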
CYP2C19 act: human CYP2C19 activators, primary screen, biochemical, luminescence. activation factor at 5 µM. recombinant CYP2C19, luciferin-H EGE luminescence; active compounds read high; 0 = fully inhibited enzyme, 1 = untreated enzyme. 96,000 tested, under 10 active. Cytochrome P450 2C19 (Homo sapiens), P33261. AID 1025, 2008;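 active = activation factor of at least 2 at 5 µM in the primary screen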;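 note: 0 = wells with 2.5 mM tranylcypromine and 1 = vehicle-only wells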
Target sequence (P33261 whole entry, looked up): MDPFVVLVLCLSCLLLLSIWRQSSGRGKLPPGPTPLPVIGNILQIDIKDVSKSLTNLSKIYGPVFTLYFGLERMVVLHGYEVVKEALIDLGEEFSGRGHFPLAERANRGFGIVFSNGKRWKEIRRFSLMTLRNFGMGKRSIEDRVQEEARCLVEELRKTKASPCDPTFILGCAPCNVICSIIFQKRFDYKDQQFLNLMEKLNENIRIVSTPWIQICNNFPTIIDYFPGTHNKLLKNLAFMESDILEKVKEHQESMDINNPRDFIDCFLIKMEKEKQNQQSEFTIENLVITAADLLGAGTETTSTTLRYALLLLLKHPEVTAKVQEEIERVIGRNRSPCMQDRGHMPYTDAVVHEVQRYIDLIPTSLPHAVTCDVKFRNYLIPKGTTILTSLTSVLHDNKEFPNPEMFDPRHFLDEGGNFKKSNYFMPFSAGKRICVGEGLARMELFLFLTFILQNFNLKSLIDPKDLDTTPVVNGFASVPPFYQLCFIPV
CYP2C19 inh: blockers of cytochrome P450 2C19 activity – biochemical, luminescence, ADME assay, primary screen | P33261 | CYP2C19 Supersomes, luciferin-H EGE luminescence, 30 min | inhibition, % at 5 µM | actives 21% (n = 96,000) | AID 778, 2007;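 active = CYP2C19 inhibition above a set limit at 5 µM in the primary screen, cut at about 50% in these data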;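 note: plate controls were negative control wells for no effect and 2.5 mM tranylcypromine positive control for full effect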
CYP2C9 activ: human CYP2C9 activators, primary screen, biochemical, luminescence | Cytochrome P450 2C9 (Homo sapiens), P11712 | activation factor at 5 µM | actives 1.4% (n = 96,000) | AID 1024, 2008 | recombinant CYP2C9, luciferin-H conversion; active compounds read high; factor 1 = untreated enzyme, 0 = blocked;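 active = activation factor of 2 or more for CYP2C9 at a 5 µM dose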;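 note: 0 = sulfaphenazole-blocked wells and 1 = vehicle-only wells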
Cav3 T inh: Cav3.2 calcium influx blockers – cell-based, Fluo-4 calcium fluorescence, FDSS, MLSMR library, primary screen; Cav3.2-expressing cells; active compounds read low; B-score at 10 µM; actives 4% (n = 100,000);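 active = single-dose well whose peak fluorescence ratio is a statistical outlier from its plate by either plate-standardised score or position-corrected B-score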
Numbers without * were called inactive. Only some compounds are listed: those with a hit (about 27% of all), similar ones and a draw of the others.

Screening CCOC(=O)N1CCC(NC(=O)c2csc3c2CCCC3)CC1 returned CYP2C9 inh -29.3, CYP2C19 act 0.9, CYP2C19 inh 13.7, CYP2C9 activ 1.3 and Cav3 T inh 1.66.
For Cc1cc(C)c(S(=O)(=O)c2ccccc2)c(OC(=O)c2c(Cl)cccc2Cl)n1 the results were CYP2C9 inh 36.6, CYP2C19 act 0.6, CYP2C19 inh 35.3, CYP2C9 activ 0.6 and Cav3 T inh -4.57*.
For Cc1cc(C(=O)Cn2cncn2)c(C)n1CCc1ccc(F)cc1 the results were CYP2C9 inh 67.2*, CYP2C19 act 0, CYP2C19 inh 98.7*, CYP2C9 activ 0.3 and Cav3 T inh 0.447.
`Cn1cc(S(=O)(=O)NCc2ccco2)c(=O)n(C)c1=O` gave CYP2C9 inh -16.5, CYP2C19 act 1, CYP2C19 inh 2.4, CYP2C9 activ 1.2 and Cav3 T inh -0.163.
CCOC(=O)/C(C#N)=C1/SC(CC)C(=O)N1c1ccc(C)cc1 (stereo not drawn) was read as CYP2C9 inh 55.3*, CYP2C19 act 0.1, CYP2C19 inh 90.7*, CYP2C9 activ 0.4 and Cav3 T inh 0.229.
`O=C(NCCC1=CCCCC1)N[C@@H](Cc1ccccc1)C(=O)O` gave CYP2C9 inh -1.4, CYP2C19 act 0.9, CYP2C19 inh 6.7, CYP2C9 activ 1 and Cav3 T inh -1.34.
For CCN(CC)S(=O)(=O)c1cccc(C(=O)N[C@H](C(=O)NCc2ccccc2F)C(C)C)c1 the results were CYP2C9 inh 84.7*, CYP2C19 act 0.8, CYP2C19 inh 20.3, CYP2C9 activ 0.2 and Cav3 T inh -0.352.
For CCCCOC(=O)c1ccc(NC(C)=O)cc1 the results were CYP2C9 inh 25.0, CYP2C19 act 0.8, CYP2C19 inh 18.3, CYP2C9 activ 0.8 and Cav3 T inh 0.0198.
`CC(C)c1ccc(NC(=O)C(c2ccccc2)N(C)C(=O)CCc2c[nH]c3ccccc23)cc1` (stereo not drawn) gave Cav3 T inh -0.837.
Cn1nc(C(F)(F)F)c(/C=N/OC(=O)c2ccccc2Cl)c1SCc1ccccc1Cl was read as CYP2C9 inh 93.3*, CYP2C19 act 0.3, CYP2C19 inh 68.4*, CYP2C9 activ 0.1 and Cav3 T inh -6.56*.
CCCn1c(SCC(=O)NCCc2ccccc2)nnc1-c1ccccn1 was read as CYP2C9 inh 55.6*, CYP2C19 act 0.4, CYP2C19 inh 55.6*, CYP2C9 activ 0.4 and Cav3 T inh 0.902.
`CCn1c(-c2ccccc2Cl)nn(CC(=O)Nc2ccc(OC)cc2)c1=S` gave CYP2C9 inh 60.0*, CYP2C19 act 0.4, CYP2C19 inh 55.6*, CYP2C9 activ 0.4 and Cav3 T inh 0.57.
`O=C(O)CSc1nc2ccccc2o1` gave CYP2C9 inh -20.2, CYP2C19 act 1.3, CYP2C19 inh -25.4 and CYP2C9 activ 1.2.
For CCOC(=O)CSc1nnc(CNc2ccc(Cl)cc2)n1-c1ccccc1 the results were CYP2C9 inh 37.5, CYP2C19 act 0.5, CYP2C19 inh 49.1, CYP2C9 activ 0.6 and Cav3 T inh -1.8.
CCc1c(C)nc(N)n2c(SCC(=O)N3CCN(c4ccccc4F)CC3)nnc12 was read as CYP2C9 inh 4.2, CYP2C19 act 1, CYP2C19 inh -3.6 and CYP2C9 activ 1.
Screening Cc1ccccc1C1C(C#N)=C2N=C(N)c3c(sc4c3CCCCC4)N2C2=C1C(=O)CCC2 (stereo not drawn) returned CYP2C9 inh 35.6, CYP2C19 act 0.9, CYP2C19 inh 14.2, CYP2C9 activ 0.6 and Cav3 T inh 0.0352.
For Cc1onc(-c2ccccc2)c1C(=O)N1CCCSC1=Nc1ccccc1 the results were CYP2C9 inh 61.3*, CYP2C19 act 0, CYP2C19 inh 98.5*, CYP2C9 activ 0.4 and Cav3 T inh -1.22.
For COc1ccc(/C=N/NC(=O)CCCOc2ccc(Cl)cc2Cl)cc1[N+](=O)[O-] the results were CYP2C9 inh 70.4*, CYP2C19 act 0.1, CYP2C19 inh 85.6* and CYP2C9 activ 0.3.
